# Several values for one entry are separate records, joined by “and”; a condition that tells them apart may be missing. Equal values may be shown once. Values without a mark were called inactive. Results filed as inconclusive are left out. Activity calls are given as the source filed them. Unless noted, the rule behind the calls is not given here.
# What was measured:
# [1] = biological target: Nuclear receptor subfamily 1 group I member 2 (Rattus norvegicus) (UniProt Q9R1A7); assay: qHTS assay for small molecule activators of the rat pregnane X receptor (rPXR) signaling pathway (AID 651751); settings: rPXR reporter cells, luciferase (One-Glo), 24 h; note: 0% is about no effect
# [2] = qHTS assay for small molecule activators of the human pregnane X receptor (PXR) signaling pathway (AID 720659); settings: DPX-2 HepG2 CYP3A4-luciferase, 24 h; series mostly up to 92.3 µM; note: 0% is about no effect
# [3] = qHTS assay to identify inhibitors of the type 1 interferon - major histocompatibility complex class I in skeletal muscle: Counter screen cell viability and HiBit confirmation (AID 1347412; active = well fitted inhibition curve with a large enough effect; note: potency is the fitted concentration of half-maximal effect; for activity change, negative = inhibition: % is set by controls: 0 for no effect and ±100 for the full control effect; for all read-outs here: nearly all actives have a fitted effect of over 60% in size); settings: iHSKM muscle cells + IFN-b, HiBiT or CellTiter-Glo, 24 h; for activity change, negative = inhibition: at 45.9 µM (top of the series)
# Procedure, shortened: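 Luminescence read-out: Nano-Glo HiBiT lytic signal from C-terminally HiBiT-tagged HLA-B in CRISPR-edited human myoblasts, plus CellTiter Glo ATP as viability counter screen. IFN-beta 4.0 ng/ml; 24 hrs treatment at 37 C, 5% CO2.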
# Sequence of Nuclear receptor subfamily 1 group I member 2 (Rattus norvegicus) (Q9R1A7 whole entry, looked up): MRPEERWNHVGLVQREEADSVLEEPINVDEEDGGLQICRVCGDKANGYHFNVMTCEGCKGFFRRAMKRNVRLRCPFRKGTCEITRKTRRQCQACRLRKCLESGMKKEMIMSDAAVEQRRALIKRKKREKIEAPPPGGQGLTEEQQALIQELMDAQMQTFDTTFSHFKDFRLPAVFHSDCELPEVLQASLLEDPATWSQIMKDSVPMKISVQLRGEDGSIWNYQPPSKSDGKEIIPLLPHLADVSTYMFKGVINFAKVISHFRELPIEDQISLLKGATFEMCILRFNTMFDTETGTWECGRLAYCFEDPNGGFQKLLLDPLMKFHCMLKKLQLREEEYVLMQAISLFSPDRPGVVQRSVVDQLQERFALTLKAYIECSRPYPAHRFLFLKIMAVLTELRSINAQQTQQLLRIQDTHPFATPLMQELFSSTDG
compound,measurement,setting,value
CC(=O)CC(c1ccccc1)c1c(O)c2ccccc2oc1=O (stereo not drawn),max response,[1],2.18%
same,outcome,[2],inactive
Cc1ncc([N+](=O)[O-])n1CCO,max response,[1],6.53%
same,outcome,[2],inactive
CC(=O)Oc1ccccc1C(=O)Nc1ncc([N+](=O)[O-])s1,Potency,[3]; HiBiT,14 µM (active)
same,"activity change, negative = inhibition",[3]; Viability,-5.7%
Oc1c(Cl)cc(Cl)c2cccnc12,"activity change, negative = inhibition",[3]; HiBiT,-16.5%
same,"activity change, negative = inhibition",[3]; Viability,-8.17%
CCc1cc(C(N)=S)ccn1,max response,[1],7.13% and -2.63%
N=C(N)c1ccc(OCCCCCOc2ccc(C(=N)N)cc2)cc1,outcome,[2],inactive
CNC(=O)c1cc(Oc2ccc(NC(=O)Nc3ccc(Cl)c(C(F)(F)F)c3)cc2)ccn1,"activity change, negative = inhibition",[3]; Viability,-24%
CCCCc1oc2ccc(NS(C)(=O)=O)cc2c1C(=O)c1ccc(OCCCN(CCCC)CCCC)cc1,"activity change, negative = inhibition",[3]; HiBiT,-10.2%
CCC(=O)O[C@]1(C(=O)SCF)[C@H](C)C[C@H]2[C@@H]3C[C@H](F)C4=CC(=O)C=C[C@]4(C)[C@@]3(F)[C@@H](O)C[C@@]21C,"activity change, negative = inhibition",[3]; HiBiT,-26.7%
same,"activity change, negative = inhibition",[3]; Viability,10%
COC(=O)Nc1nc2ccc(C(=O)c3ccccc3)cc2[nH]1,"activity change, negative = inhibition",[3]; Viability,-33.9%
S=P(N1CC1)(N1CC1)N1CC1,max response,[1],2.63%
Cc1nnc(NS(=O)(=O)c2ccc(N)cc2)s1,max response,[1],-0.291%
same,outcome,[2],inactive
NC(N)=NC(N)=NCCc1ccccc1,outcome,[2],inactive
CC(C)C[C@H](NC(=O)[C@H](CCc1ccccc1)NC(=O)CN1CCOCC1)C(=O)N[C@@H](Cc1ccccc1)C(=O)N[C@@H](CC(C)C)C(=O)[C@@]1(C)CO1,Potency,[3]; HiBiT,0.0883 µM (active)
O=C(N[C@H](CO)[C@H](O)c1ccc([N+](=O)[O-])cc1)C(Cl)Cl,max response,[1],-5.66% and -3.04%
O[C@@H](CNC[C@H](O)[C@H]1CCc2cc(F)ccc2O1)[C@@H]1CCc2cc(F)ccc2O1,"activity change, negative = inhibition",[3]; HiBiT,26%
same,"activity change, negative = inhibition",[3]; Viability,-9.67%
